# Measured values taken from paper PMC9911399, “Two distinct binding modes provide the RNA-binding protein RbFox with extraordinary sequence specificity”.
# Positions count from the first letter of the chain named. The full ranking holds about 16,000 sequences; the median of “ka relative to ugcaugu” is about 0.096, and the highest 2% start at about 0.35. This excerpt belongs to a sample that is enriched for the highest values.
# T1: RBFOX1 RRM RbFoxmut (Fox-RRM*) (Homo sapiens, UniProt Q9NWB1 109-208, R118D;E147R;N151S;E152T)
# T1 sequence: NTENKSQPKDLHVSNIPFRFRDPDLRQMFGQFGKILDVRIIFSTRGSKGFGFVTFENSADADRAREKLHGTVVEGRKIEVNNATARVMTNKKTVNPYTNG
# B1: AAGACCU (DNA:RNA)
# RNA: GGGAGACCGGAAUUCAGAUUGUCCAAGACCUUUAAAUCCCGUCGUAGCCACCA
# DNA 1: CAATCTGAATTCCGGTCTCCC
# DNA 2: TGGTGGCTACGACGGGATT
# B2: GACUUGG (DNA:RNA)
# RNA: B1 RNA with A25G, G27C, A28U, C29U, C30G, U31G
# DNA 1: CAATCTGAATTCCGGTCTCCC
# DNA 2: TGGTGGCTACGACGGGATT
# B3: CCCAUAU (DNA:RNA)
# RNA: B1 RNA with A25C, A26C, G27C, C29U, C30A
# DNA 1: CAATCTGAATTCCGGTCTCCC
# DNA 2: TGGTGGCTACGACGGGATT
# B4: UUCGAGC (DNA:RNA)
# RNA: GGGAGACCGGAAUUCAGAUUGUCCUUCGAGCUUAAAUCCCGUCGUAGCCACCA
# DNA 1: CAATCTGAATTCCGGTCTCCC
# DNA 2: TGGTGGCTACGACGGGATT
# B5: GAAGACC (DNA:RNA)
# RNA: B4 RNA with U25G, U26A, C27A, G30C
# DNA 1: CAATCTGAATTCCGGTCTCCC
# DNA 2: TGGTGGCTACGACGGGATT
# B6: CAAUUUU (DNA:RNA)
# RNA: B1 RNA with A25C, G27A, A28U, C29U, C30U
# DNA 1: CAATCTGAATTCCGGTCTCCC
# DNA 2: TGGTGGCTACGACGGGATT
# B7: CUCUUGA (DNA:RNA)
# RNA: B4 RNA with U25C, G28U, A29U, C31A
# DNA 1: CAATCTGAATTCCGGTCTCCC
# DNA 2: TGGTGGCTACGACGGGATT
# B8: UUUGGCC (DNA:RNA)
# RNA: B4 RNA with C27U, A29G, G30C
# DNA 1: CAATCTGAATTCCGGTCTCCC
# DNA 2: TGGTGGCTACGACGGGATT
# B9: GACUCAA (DNA:RNA)
# RNA: B1 RNA with A25G, G27C, A28U, C30A, U31A
# DNA 1: CAATCTGAATTCCGGTCTCCC
# DNA 2: TGGTGGCTACGACGGGATT
# B10: UGUGUCG (DNA:RNA)
# RNA: B4 RNA with U26G, C27U, A29U, G30C, C31G
# DNA 1: CAATCTGAATTCCGGTCTCCC
# DNA 2: TGGTGGCTACGACGGGATT
# B11: UGUGUUG (DNA:RNA)
# RNA: B4 RNA with U26G, C27U, A29U, G30U, C31G
# DNA 1: CAATCTGAATTCCGGTCTCCC
# DNA 2: TGGTGGCTACGACGGGATT
# B12: UGUUGUG (DNA:RNA)
# RNA: B4 RNA with U26G, C27U, G28U, A29G, G30U, C31G
# DNA 1: CAATCTGAATTCCGGTCTCCC
# DNA 2: TGGTGGCTACGACGGGATT
# B13: CCCUGUC (DNA:RNA)
# RNA: B4 RNA with U25C, U26C, G28U, A29G, G30U
# DNA 1: CAATCTGAATTCCGGTCTCCC
# DNA 2: TGGTGGCTACGACGGGATT
# B14: UGUAGUG (DNA:RNA)
# RNA: B1 RNA with A25U, A26G, G27U, C29G, C30U, U31G
# DNA 1: CAATCTGAATTCCGGTCTCCC
# DNA 2: TGGTGGCTACGACGGGATT
# B15: UGUGUCU (DNA:RNA)
# RNA: B1 RNA with A25U, A26G, G27U, A28G, C29U
# DNA 1: CAATCTGAATTCCGGTCTCCC
# DNA 2: TGGTGGCTACGACGGGATT
# B16: CUGUGUC (DNA:RNA)
# RNA: B4 RNA with U25C, C27G, G28U, A29G, G30U
# DNA 1: CAATCTGAATTCCGGTCTCCC
# DNA 2: TGGTGGCTACGACGGGATT
# B17: UGUCGUG (DNA:RNA)
# RNA: B4 RNA with U26G, C27U, G28C, A29G, G30U, C31G
# DNA 1: CAATCTGAATTCCGGTCTCCC
# DNA 2: TGGTGGCTACGACGGGATT
# B18: UGUGUAG (DNA:RNA)
# RNA: B4 RNA with U26G, C27U, A29U, G30A, C31G
# DNA 1: CAATCTGAATTCCGGTCTCCC
# DNA 2: TGGTGGCTACGACGGGATT
# B19: GCACGUU (DNA:RNA)
# RNA: B1 RNA with A25G, A26C, G27A, A28C, C29G, C30U
# DNA 1: CAATCTGAATTCCGGTCTCCC
# DNA 2: TGGTGGCTACGACGGGATT
# B20: GUUAAGG (DNA:RNA)
# RNA: B4 RNA with U25G, C27U, G28A, C31G
# DNA 1: CAATCTGAATTCCGGTCTCCC
# DNA 2: TGGTGGCTACGACGGGATT
# Target: T1, RBFOX1 RRM RbFoxmut (Fox-RRM*)
# Assay: EMSA; HiTS-Eq, 1 nM pool, 10 min; buffer printed only for the single-RNA assays: 10 mM Tris pH 7.5, 150 mM NaCl, 3.4 mM EDTA, 0.001% NP-40, 30 C
# Conditions: tags: His6 N-terminal (pET28a); label: 5' 32P
# Outline: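 A pool of RNA with 7 randomized nucleotides, 5′-radiolabelled and with DNA-annealed flanks, was equilibrated at 1 nM for 10 min in 50 µL with purified RbFox RRM, wild type or mutant, across increasing protein concentrations. Free RNA was separated by 8% native PAGE, excised, reverse-transcribed, barcoded by PCR and sequenced. Relative association constants were obtained from read-count changes of each RNA species versus the control reaction and normalised to the cognate motif.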
row,Binder,binding signal
1,B1,0.0678 KA relative to UGCAUGU
2,B2,0.129 KA relative to UGCAUGU
3,B3,0.0892 KA relative to UGCAUGU
4,B4,0.116 KA relative to UGCAUGU
5,B5,0.0506 KA relative to UGCAUGU
6,B6,0.0669 KA relative to UGCAUGU
7,B7,0.107 KA relative to UGCAUGU
8,B8,0.282 KA relative to UGCAUGU
9,B9,0.0967 KA relative to UGCAUGU
10,B10,0.253 KA relative to UGCAUGU
11,B11,0.383 KA relative to UGCAUGU
12,B12,0.29 KA relative to UGCAUGU
13,B13,0.194 KA relative to UGCAUGU
14,B14,0.682 KA relative to UGCAUGU
15,B15,0.131 KA relative to UGCAUGU
16,B16,0.436 KA relative to UGCAUGU
17,B17,0.193 KA relative to UGCAUGU
18,B18,0.196 KA relative to UGCAUGU
19,B19,0.318 KA relative to UGCAUGU
20,B20,0.0786 KA relative to UGCAUGU
